Screening results as filed in PubChem.
Compounds with a hit are over-represented: about 2.5% of the library has one in this group of screens.
ULK1 inh = blocks human autophagy kinase ULK1; O75385; inhibition, % at 5.96 µM; AlphaScreen Atg13 phosphorylation by ULK1, luminescence; 1.9% of 30,000 active; in the data active = inhibition above about 43%
ASK1 primary = human ASK1 kinase inhibition, primary screen; Q99683; 0.99% of 22,000 active; AlphaScreen MKK6 phosphorylation by ASK1, luminescence; inhibition, % at 7.44 µM; in the data active = inhibition above about 35%
Numbers stand for hits; - = inactive; . = no result given.

SMILES	ULK1 inh	ASK1 primary
CC(C)n1cnc2c(Nc3ccccc3)nc(Nc3cccnc3)nc21	51.5	-
CNC(=O)c1ccccc1Nc1cc(Nc2ccc(N3CCS(=O)(=O)CC3)cc2OC)ncc1C#N	81	-
CNC(=O)c1cccnc1Nc1cc(NC(=O)Cc2ccc(OC)cc2)ncc1C(F)(F)F	43	-
CC(C)n1cnc2c(Nc3ccc4c(c3)OCO4)nc(NCc3ccc4c(c3)OCO4)nc21	-	39.9
CN(C)CCNC(=O)c1ccc2c(c1)CC(c1nc3c(F)cc(-c4ccnc(N)n4)cc3[nH]1)CO2 (centres undefined)	-	-
COc1cccc(CNC(=O)Nc2ccc(-c3cn[nH]c3)cc2)c1	-	-
CN1C(=O)CC[C@H]1c1cccnc1	-	.
Cc1cnc(Nc2cccc(N(C)C)c2)nc1Nc1ccc(N2CCOCC2)cc1	-	-
CNC(=O)c1ccccc1Nc1cc(NC(=O)CCc2ccccc2)ncc1C(F)(F)F	-	-
O=C(C(O)c1ccc(F)cc1F)N1CCN(c2ccc3[nH]ncc3c2)CC1 (centres undefined)	-	-
COc1ccc(Nc2ncc(-c3ccc(Cl)cc3)cn2)cc1	-	.
COc1cc2nc(N3CCOCC3)nc(Nc3ccc(N4CCOCC4)cc3)c2cc1OC	-	-
COc1ccc(CC(=O)Nc2cc(Nc3ccccc3-c3ncco3)c(C(F)(F)F)cn2)cc1	-	-
O=C1CCCN1CCCNc1nc(Nc2ccc(N3CCOCC3)cc2)nc2nc[nH]c12	54	-
CNC(=O)c1ccccc1Nc1cc(NC(=O)Cc2cccc(OC)c2)ncc1C(F)(F)F	55	-
CC(=O)Nc1ccc(Nc2nc(NCc3ccc4c(c3)OCO4)nc3c2ncn3C(C)C)cc1	-	-
COc1ccc(CCNC(=O)c2ccnc(-c3ccc(OC)cc3)c2)cc1	-	-
COc1ccc(C(=O)c2oc3cc(NC(=O)C(C)(C)C)ccc3c2C)cc1	-	.
CC(C)n1cnc2c(Nc3ccc(N4CCOCC4)cc3)nc(Nc3cccnc3)nc21	48.9	-
O=C1CCCN1CCCNc1ncnc2nc(Nc3ccc(N4CCOCC4)cc3)[nH]c12	-	-
Cc1cc(-c2ccc(N=Nc3ccc4c(S(=O)(=O)O)cc(S(=O)(=O)O)c(N)c4c3O)c(C)c2)ccc1N=Nc1ccc2c(S(=O)(=O)O)cc(S(=O)(=O)O)c(N)c2c1O	57	.
c1cncc(CNc2nc(NCc3ccc4c(c3)OCO4)nc3c2ncn3-c2ccsc2)c1	-	-
OCCNc1nc(NC2CCN(Cc3ccccc3)CC2)nc2c1ncn2Cc1ccc(C(F)(F)F)cc1	-	-
NC(=O)c1ccccc1Nc1cc(NC(=O)Cc2ccc3ccccc3c2)ncc1C(F)(F)F	-	-
COc1cc2nc(Nc3cc(OC)c(OC)c(OC)c3)nc(NC3CC3)c2cc1OC	-	-
SMILES	ULK1 inh	ASK1 primary
CCC(=O)/C=C/n1c(=S)oc2ccccc21	48	.
O=C1CCCN1CCCNc1nc(N2CCc3ccccc3C2)nc2c1ncn2-c1ccsc1	-	-
COc1cc(Nc2nc(Nc3cc(OC)c(OC)c(OC)c3)c3ncn(Cc4ccc(C(F)(F)F)cc4)c3n2)cc(OC)c1OC	-	-
Fc1cc(-c2ccnc(Nc3ccc(-n4ccnn4)cc3)n2)cc(N2CCOCC2)c1	-	-
CNC(=O)c1ccccc1Nc1cc(NC(=O)Cc2ccc(OC)cc2)ncc1C(F)(F)F	70	-
CNC(=O)c1ccccc1Nc1cc(NC(=O)Cc2cccs2)ncc1C(F)(F)F	46.5	-
C=C1c2c(Cl)ccc(O)c2C(O)=C2C(=O)[C@]3(O)C(O)=C(C(N)=O)C(=O)[C@@H](N(C)C)[C@@H]3[C@@H](O)[C@H]12	72	.
c1ccc(Oc2ccc(Nc3nc(N4CCOCC4)nc4c3ncn4-c3ccccc3)cc2)cc1	-	-
CO[C@@H]1[C@@H](OC(=O)c2ccc(C)[nH]2)[C@@H](O)C(Oc2ccc3c(O)c(NC(=O)c4[nH]cc(C(=O)Nc5c(O)c6ccc(OC7OC(C)(C)[C@@H](OC)[C@H](OC(=O)c8ccc(C)[nH]8)[C@@H]7O)c(C)c6oc5=O)c4C)c(=O)oc3c2C)OC1(C)C (some centres undefined)	-	.
CC(C)n1cnc2c(Nc3ccc(N4CCOCC4)cc3)nc(Nc3ccncn3)nc21	52.2	-
c1nc2nc(Nc3ccc(N4CCOCC4)cc3)nc(NCCN3CCOCC3)c2[nH]1	-	-
CN(C)[C@@H]1C(=O)C(C(=O)NCN2CCCC2)=C(O)[C@@]2(O)C(=O)C3=C(O)c4c(O)cccc4[C@@](C)(O)C3CC12 (some centres undefined)	-	.
Cn1nc(C2CC2)cc1Nc1cc(Nc2ccc(N3CCOCC3)cc2)ncc1C(F)(F)F	46	-
NC(=O)c1ccccc1Nc1cc(NC(=O)Cc2ccc(CN3CCOCC3)cc2)ncc1C(F)(F)F	63	-
NC(=O)c1ccccc1Nc1cc(NC(=O)Cc2ccc(CN3CCOCC3)cc2)ncc1Cl	-	-
O=C(Nc1ccccc1)c1cc(N2CCc3ccccc3C2)nc2ccccc12	-	-
CNC(=O)c1ccccc1Nc1cc(NC(=O)Cc2ccccc2F)ncc1C(F)(F)F	53.0	-
FC(F)(F)c1cccc(CNc2ccnc(NCCN3CCOCC3)n2)c1	-	-
O=C1CCCN1CCCNc1ccnc(NCCCN2CCCC2=O)n1	-	-
CN1CCC(=C2c3ccccc3CCc3cccnc32)CC1	-	.
Cn1nccc1Nc1nc(NCCCN2CCCC2=O)c2[nH]cnc2n1	-	-
O=C(/C=C/c1ccccc1)Nc1nc(CC(=O)NCc2ccc(F)cc2)cs1	57	.
CN(C)CCOc1cc(-c2cn[nH]c2)c(F)cc1NC(=O)[C@H](N)c1ccc(F)cc1	-	-
COc1ccc(CC(=O)Nc2cc(Nc3ccccc3-c3ncccn3)c(C(F)(F)F)cn2)cc1	-	-
c1ccc2[nH]c(CNc3nc(Nc4ccc(-n5ccnc5)cc4)nc4c3ncn4-c3ccsc3)nc2c1	-	-
SMILES	ULK1 inh	ASK1 primary
COc1ccc(-c2nc3c(Nc4ccc(Oc5ccccc5)cc4)ncnc3n2C(C)C)cc1	-	-
Cn1c(=O)cc(NCc2cccnc2)n(Cc2ccc(F)cc2F)c1=O	-	.
COc1ccc(CCNc2nc(-c3csc4ccccc34)nc3c2ncn3C2CCCCC2)cc1	-	-
c1ccc2[nH]c(CNc3nc(Nc4ccncc4)nc4c3ncn4-c3ccsc3)nc2c1	48.9	-
COc1cc(N2CCOCC2)ccc1Nc1cc(Nc2ccccc2C(N)=O)c(C(F)F)cn1	83	-
CC(C)n1cnc2c(NC3CC3)nc(Nc3ccc(N4CCOCC4)cc3)nc21	-	-
CC(C)n1cnc2c(NCc3ccccc3)nc(NCc3cccnc3)nc21	-	-
CCNc1nc(Nc2ccccc2)c2ncn(C(C)C)c2n1	56.5	-
FC(F)(F)c1cccc(CNc2nc(-c3ccccc3)nc3c2ncn3-c2ccccc2)c1	-	-
CCNc1nc(NCCCN2CCCC2=O)c2[nH]cnc2n1	-	-
COc1cc(N2CCOCC2)ccc1Nc1cc(Nc2ccccc2C(=O)N(C)C)c(C(F)(F)F)cn1	74	-
O=C(Nc1ccc(-c2cn[nH]c2)cc1)C1COc2ccccc2O1 (centres undefined)	-	-
Cn1nccc1Nc1cccc(C(=O)Nc2ccc(N3CCOCC3)cc2)n1	45	-
COc1cc(N2CCOCC2)ccc1Nc1cc(-c2cnn(C)c2)c(Cl)cn1	-	-
COc1cc(Nc2nccc(NCCCN3CCCC3=O)n2)cc(OC)c1OC	52	-
CC(C)CC(=O)Nc1ccc(S(=O)(=O)N2CCOCC2)cc1	-	.
O=C(Nc1ccccc1)c1ccc2nc(Nc3ccncn3)sc2c1	-	-
Nc1c(N=Nc2ccc(-c3ccc(N=Nc4cc(S(=O)(=O)O)c5ccccc5c4N)cc3)cc2)cc(S(=O)(=O)O)c2ccccc12	56	.
C=C1c2cccc(O)c2C(O)=C2C(=O)[C@]3(O)C(O)=C(C(N)=O)C(=O)[C@@H](N(C)C)[C@@H]3[C@@H](O)[C@H]12	64	.
OC1CCN(c2cc(-c3ccccc3F)nc(-c3ccccn3)n2)CC1	-	.
